Screening results: PubChem, NMMLSC
LAP4-GFP MLPCN – alters LAP4-GFP fluorescence in TOR pathway yeast screen; GFP response vs DMSO, % at 10 µM; AID 2023; actives 0.34% (n = 320,000); S. cerevisiae LAP4-GFP multiplex, flow cytometry GFP, 3 h; median GFP as percent of DMSO wells;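 active = GFP response vs DMSO above a set limit, about the screen mean plus 3 SD, cut at about 150% in these data; inconclusive = under 70 cell events counted for the yeast strain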
AGP1 TOR yeast – alters AGP1-GFP fluorescence in TOR pathway yeast screen. S. cerevisiae AGP1-GFP multiplex flow cytometry, 3 h; GFP as percent of DMSO wells. GFP response vs DMSO, % at 10 µM. actives 0.02% (n = 320,000);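 active = GFP response relative to DMSO above a set limit, near screen average plus 3 SD, cut at about 150% in these data; inconclusive = fewer than 70 cells counted for the yeast strain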;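 note: median GFP channel fluorescence of the gated AGP1 strain per well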
RPL19A TOR yeast – modulators of TOR pathway RPL19A-GFP in S. cerevisiae | actives 0.3% (n = 330,000) | S. cerevisiae RPL19A-GFP strain, flow cytometry, 3 h; hits give low values | AID 2025 | percent response vs DMSO, % at 10 µM;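 active = percent response vs DMSO below 50%; inconclusive = fewer than 70 events counted for the yeast strain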;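 note: median channel GFP fluorescence of the barcoded RPL19A-GFP strain; ratio of sample median GFP to plate DMSO average so 100% = DMSO; lower means less RPL19A-GFP as with rapamycin TOR inhibition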
MEP2-GFP yeast – alters MEP2-GFP fluorescence in TOR pathway yeast screen | S. cerevisiae MEP2-GFP strain, flow cytometry GFP, 3 h; 100% = DMSO control level | GFP response vs DMSO, % at 10 µM | actives 0.51% (n = 330,000) | AID 2016;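 active = GFP response versus DMSO above a set limit, roughly screen mean plus 3 SD, cut at about 180% in these data; inconclusive = fewer than 70 cells counted for a yeast strain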;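 note: median GFP fluorescence of the barcode-gated MEP2-GFP cells per well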
Efflux pump inh – antifungal efflux pump inhibition, Nile Red retention | AID 485275 | S. cerevisiae Candida pump triplex | inhibition, % at 10 µM | actives 0.44% (n = 330,000);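 active = plate passing quality check with inhibition over a set limit, or well fluorescence over plate mean plus 4 SD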;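 note: Nile Red retained in pooled yeast measured as flow cytometry median fluorescence; 0% = buffer negative control and 100% = Enniatin B positive control; higher means more Nile Red kept so more efflux inhibition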
CIT2-GFP yeast – yeast TOR pathway CIT2-GFP modulation; S. cerevisiae CIT2-GFP strain, flow cytometry, 3 h; 100 means same as DMSO wells; GFP response vs DMSO, % at 10 µM; actives 0.065% (n = 320,000); AID 2029;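 active = GFP response relative to DMSO above a set limit, near the screen mean plus 3 SD, cut at about 150% in these data; inconclusive = Fewer than 70 cells measured for a yeast strain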;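 note: ratio of well median GFP fluorescence to mean of DMSO wells on the plate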
Yeast cmpd fluor – flagged as fluorescent in efflux inhibitor counter-screen | shares compounds with Efflux pump inh | S. cerevisiae AD/pABC3, compound fluorescence, flow cytometry | fluorescence ratio to DMSO, % at 10 µM | actives 4% (n = 1,700) | AID 588517;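 active = fluorescence ratio to DMSO above its plate's cutoff, the plate mean ratio plus 5 SD, cut at about 210% in these data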;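 note: unstained yeast with no Nile Red so the signal is compound autofluorescence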
Mdr1 pump inh – blocks the Candida albicans Mdr1 efflux pump in yeast. shares compounds with Efflux pump inh. S. cerevisiae AD/CaMDR1, Nile Red efflux, flow cytometry. inhibition, % at 10 µM. actives 1% (n = 1,700); in the data active = inhibition above about 26%;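 note: 0% = DMSO vehicle and 100% = reference inhibitor; higher means more Nile Red retained so more efflux inhibition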
Cdr2 pump inh – inhibitors of Candida albicans Cdr2 efflux pump; shares compounds with Efflux pump inh; S. cerevisiae AD/CaCDR2, Nile Red retention, flow cytometry; Nile Red retention ratio vs DMSO, % at 10 µM; actives 4% (n = 1,700); AID 588520; in the data active = Nile Red retention ratio vs DMSO above about 190%;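 note: higher ratio means more blocking of Cdr2 efflux of the dye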
CaCdr1 efflux inh – Candida Cdr1 efflux pump inhibition; shares compounds with Efflux pump inh; S. cerevisiae AD/CaCDR1, Nile Red efflux, flow cytometry; inhibition, % at 10 µM; actives 1% (n = 1,700);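 active = inhibition above the screen-wide mean plus twice its standard deviation, cut at about 32% in these data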
An asterisk follows results filed as active; ? = inconclusive; / = no result shown; [ ] = another dose, or the depositor's remark. A selection: hits, their analogues and other compounds. The true share with any hit is near 1.3%.

SMILES	LAP4-GFP MLPCN	AGP1 TOR yeast	RPL19A TOR yeast	MEP2-GFP yeast	Efflux pump inh	CIT2-GFP yeast	Yeast cmpd fluor	Mdr1 pump inh	Cdr2 pump inh	CaCdr1 efflux inh
Cc1ccc(CC2CC(=O)N(Cc3ccco3)C2=O)cc1 (configuration not stated)	191*	93	96	92	1.2*	65	108	0	110	0
Cc1ccc(C)n1-c1ccc(N2CCOCC2)nc1	99	104	/	100	12*	104	99	0	88	0
O=C(O)c1ccc([N+](=O)[O-])c2c1C(=O)c1ccccc1C2=O	94	106	103	102	0	96	/	/	/	/
O=C1/C(=C/c2ccc(O)c(O)c2)Oc2cc(O)ccc21	105	98	99	100	2.4*	96	103	0	153	0
O=C(NC1CCCC1)C(c1ccncc1)N(C(=O)c1ccco1)c1ccccc1 (configuration not stated)	89	96	97	98	0.6*	100	98	0	108	0
CCCn1c(CN2CCN(C(=O)OCC)CC2)nc2cc(NC(=O)C(C)C)ccc21	97	102	110	96	2	105	/	/	/	/
O=C(O)C1CCN(C(=O)CCc2ccccc2)CC1	119	101	99	107	0	97	/	/	/	/
COc1ccc2[nH]cc(/C=C/c3cc[n+](C)cc3)c2c1	134	?	78	369*[may fluoresce violet]	2	?	419*	6	136	3
COc1ccc(CNC(=O)c2cc3c(=O)n4ccccc4nc3n(Cc3cccnc3)c2=N)cc1	111	98	101	106	0.9*	92	96	0	105	0
COc1ccc(Cc2nnc(NC(C)=O)s2)cc1	92	96	98	97	0	98	/	/	/	/
CC(=O)Nc1ccc(C(=O)OCC(=O)NCc2ccc3c(c2)OCO3)cc1	103	104	99	109	0	96	/	/	/	/
CCc1ccccc1NC(=O)CN1CCN(C(=O)C2CCN(C(=O)/C=C/c3ccccc3)CC2)CC1	99	98	96	95	0	96	/	/	/	/
CCNc1ccc2noc3c2c1C(=O)c1ccccc1-3	104	101	93	100	0	92	/	/	/	/
CCN(CC)c1ccc(/C=C/c2cc(-c3ccccc3)c3ccccc3n2)cc1	?	?	30*[may fluoresce violet]	?	1.9*	?	125	1	142	1
CC(=O)c1c(C)[nH]c(-c2ccccc2)c1C	94	90	99	105	8.0*	94	98	0	105	0
COc1cccc(CN(CC(=O)NCC2CCCO2)C(=O)CCC(=O)Nc2cc(C)on2)c1 (configuration not stated)	100	96	100	93	0	94	124	0	110	0
CSc1ccccc1OC1CCN(Cc2ccccc2)CC1	84	91	94	108	5.8*	99	102	0	101	0
Cn1c(Cc2cccs2)nnc1SCC(=O)Nc1ccccc1F	105	103	100	106	0	110	/	/	/	/
Cn1c(=O)c2c(ncn2CC(=O)OCC(=O)Nc2ccccc2)n(C)c1=O	108	107	99	103	0	105	/	/	/	/
Cc1ccc(CN2C(=O)[C@@H]3Cc4c([nH]c5ccccc45)C(C)(C)N3C2=O)cc1	137	85	100	93	0	90	/	/	/	/
CCC(=O)N1CCN(c2ccc(Cl)cc2NC(=O)c2ccc3c(c2)OCCO3)CC1	112	91	99	102	0.8*	/	104	0	98	0
CCOC(=O)c1sc(NC(=O)C2CC(=O)N(c3ccccc3OC)C2)nc1C (configuration not stated)	104	110	105	107	0	102	/	/	/	/
CN1CCN(c2nc(-c3ccccc3)c3cc(Cl)ccc3n2)CC1	91	92	92	100	0	82	/	/	/	/
COc1ccc(CNC(=O)c2cccs2)cc1	96	97	95	98	0	98	/	/	/	/
CCC(=O)N1CCN(c2ccc(NC(=O)c3ccc4c(c3)OCCO4)cc2)CC1	106	100	93	93	0	96	/	/	/	/
SMILES	LAP4-GFP MLPCN	AGP1 TOR yeast	RPL19A TOR yeast	MEP2-GFP yeast	Efflux pump inh	CIT2-GFP yeast	Yeast cmpd fluor	Mdr1 pump inh	Cdr2 pump inh	CaCdr1 efflux inh
Cc1nn(-c2ccc([N+](=O)[O-])cc2)c2c1C(c1cccc(Br)c1)N1C(=N2)C(=O)Nc2ccccc21 (configuration not stated)	98	114	93	93	1	85	109	0	103	0
CCOC(Cn1c(SCc2cc(C(C)=O)ccc2OC)nc2ccccc2c1=O)OCC	99	97	100	112	0	117	/	/	/	/
O=C(COC(=O)c1cc(Cl)cc(Cl)c1)NCCN1C(=O)CSC1=O	104	98	103	103	0	99	105	0	100	0
COc1cc2c(cc1OC)CN(c1nc(CN3CCOCC3)nc3sc4c(c13)CCC(C)C4)CC2 (configuration not stated)	106	97	105	103	98*	99	100	6	112	82*
Cc1cccc(C)c1NC(=O)C1CCCN1S(=O)(=O)c1ccccc1 (configuration not stated)	100	101	103	108	0	105	/	/	/	/
NS(=O)(=O)c1ccc(NC(=S)N2CCN(c3ccccc3)CC2)cc1	105	108	105	106	3.6*	102	104	0	99	0
CCc1sc(C(=O)N2CCN(C(=O)c3ccccc3)CC2)cc1C	98	99	98	96	0	104	/	/	/	/
Cc1nn(-c2ccccc2)c2c1C(c1ccc([N+](=O)[O-])cc1)N1C(=N2)C(=O)Nc2ccccc21 (configuration not stated)	91	93	96	91	0	84	99	0	87	0
Cc1cccc2cc3c(NC(=O)C(C)(C)C)nn(CC(C)C)c3nc12	100	97	97	96	0	89	/	/	/	/
Clc1ccc(Nc2nc(-c3cccnc3)cs2)cc1	109	/	104	114	0	121	/	/	/	/
